In ChEMBL document CHEMBL4513216, “Probing the Open Global Health Chemical Diversity Library for Multistage-Active Starting Points for Next-Generation Antimalarials” (ACS Infect Dis, 2020):
In all, about 68,000 compounds went through this assay and about 2,700 (4%) showed an effect of 50% or more. For the sample, strong results were picked, then their nearest neighbours and some compounds at random.

The compounds below were run on Plasmodium berghei (assay: Screen against P. berghei liver stage (PbLuc), transformed with Luciferase, at 2uM). Details: tested at 2 uM.
Format: functional, HepG2

Row | Compound | INHIBITION [%]
1 | COCCN(C)C(C(=O)O)c1ccc2ccccc2c1 (centres undefined) | 10.75
2 | COc1ccc(N2CCC(N(C)C(=O)C(C)SC)CC2)cc1 (centres undefined) | 27.5
3 | Cc1cc(C)nc(N2Cc3cnn(Cc4ccc(F)cc4)c3C2)n1 | -51.41
4 | CN(C(=O)COCc1ccccc1)C1CCN(CC2CCOC2)CC1 (centres undefined) | -11.88
5 | CCN(CC)CCN(C)c1nc(-c2ccc(Cl)cc2)nc2c1CNC2 | 81.59
6 | O=S(=O)(NCCCn1cncn1)c1ccc2c(c1)CCC2 | 54.99
7 | Cc1cc(NC(=O)CN2CCCC2c2noc(C(C)C)n2)no1 (centres undefined) | 21.12
8 | CN(Cc1ccsc1)C(=O)c1cccc(F)c1 | 14.82
9 | CNC(=O)CN1CCOCC2(CCCN(Cc3ccc(F)cc3)C2)C1 (centres undefined) | 34.24
10 | Cc1ccccc1NC(=O)NCCn1nc(C(F)(F)F)n(C)c1=O | 16.54
11 | Cc1ccc(C(=O)N2C[C@H]3CC[C@@H](C2)N(Cc2ccccc2)C3)cn1 | -17.44
12 | Fc1cccc(N2CCCC3(C2)CN(c2ncccn2)CCO3)c1 (centres undefined) | 39.9
13 | CC(C)Nc1cc(N2CCC(n3cc(C4CCCC4)nn3)CC2)ncn1 | -1.21
14 | Cc1cnn(CCNCC(O)COc2ccc(F)cc2)c1 (centres undefined) | -0.05
15 | CCCS(=O)(=O)N1CCc2nc(N3CCOCC3)nc(N(C)C)c2C1 | 40.64
16 | Cc1nn(C)c2cnn(CCCNS(=O)(=O)Cc3ccccc3)c12 | -12.73
17 | CN(C)C[C@]12COC[C@H]1CN(C(=O)Cc1ccc3c(c1)OCO3)C2 | -2.21
18 | CC1COCCN1C(=O)c1cnccn1 (centres undefined) | -108.55
19 | O=C(C1CCOCC1)N1C[C@@H]2CC[C@H]1CN(Cc1ccncc1)C2 | -21.32
20 | Cc1cc(N2Cc3cnn(CCO)c3C2)nc(-c2ccccc2)n1 | 67.53
21 | Clc1ccc2oc(C3CCN(Cc4nc(C5CC5)no4)CC3)nc2c1 | 10.11
22 | CC(C)COC(C)C(=O)N1CCCC1 (centres undefined) | 52.6
23 | O=C(COc1cccc2c1CCC2=O)NCCc1cccs1 | -27.22
24 | Cc1cc(C)n(CC(C)CNC(=O)N(C)Cc2cc(C)on2)n1 (centres undefined) | 0.89
25 | O=C1NCCCCC1NC(=O)C1(c2ccccc2)CCOCC1 (centres undefined) | -20.35
26 | COc1ccc(CN2CC[C@H]3[C@H]2CC(=O)N3Cc2cccc(C)n2)cc1 | 3.55

Row | Compound | INHIBITION [%]
27 | O=C1C(NS(=O)(=O)c2cc(F)cc(F)c2)CCN1Cc1ccccc1 (centres undefined) | 23.92
28 | CCC(O)C1CCN(C(=O)Nc2nc(-c3ccccc3)ns2)CC1 (centres undefined) | 57.92
29 | O=C1CO[C@H]2CN(S(=O)(=O)c3ccccc3)C[C@H]2N1Cc1ccccc1 | 15.98
30 | O[C@@H]1C[C@@H](c2nc(-c3ccccc3)no2)N(C2CCOCC2)C1 | 16.47
31 | COC(=O)c1cnc2c(c(C)nn2C)c1OC | -8.44
32 | Cn1nccc1-c1nc2c(cc1C(=O)O)CCN(CC1CC1)CC2 | 52.66
33 | Cc1nc2c(c(N(C)C)n1)CCN(C(=O)c1sccc1S(N)(=O)=O)C2 | -22.79
34 | Cc1ccc(OCCC(=O)N2CCC(c3nncn3C)CC2)c(C)c1 | 7.74
35 | CNC(=O)CCc1cc(C)nc(C2CCN(c3ccccc3)CC2)c1 | -107.54
36 | Cc1nc(NC(=O)N2CCCC(N(C)C)C2)nn1C (centres undefined) | 15.68
37 | Cc1ccc(C(=O)N2CCC3(CCN(Cc4ccccn4)C3=O)C2)cn1 (centres undefined) | 17.64
38 | Cc1ccc(CCN2CCCC23Cc2ccccc2CNC3=O)cc1 (centres undefined) | 57.24
39 | CC(C)C[C@@H](CO)n1cc(-c2cnc(-c3ccco3)nc2)nn1 | -39.9
40 | CC[C@@H]1N(Cc2ccncc2)CCC[C@]12CCC(=O)N2CCOC | 28.86
41 | Cc1nc(C)n(CC2CCCN2CC(=O)Nc2cc(C)on2)n1 (centres undefined) | -1.02
42 | CCn1c(SCC(=O)N2CCOCC2)nc2cc(C)[nH]c2c1=O | 33.58
43 | CCn1cc(C2CCN(Cc3ccnc(N(C)C)c3)CC2)cn1 | 5.17
44 | Cc1cnnn1Cc1nnn2c1CN(Cc1cccs1)CCC2 | 12.29
45 | Cc1noc(C)c1CN1CCC(N(C)Cc2nnc(C3CC3)n2C)C1 (centres undefined) | -37.68
46 | CN(C(=O)Cn1nc(-c2ccc(F)cc2)ccc1=O)C1CCS(=O)(=O)C1 (centres undefined) | 11.87
47 | CC(NC(=O)Cn1cccn1)c1ccc2c(c1)OCCCO2 (centres undefined) | 51.21
48 | CC(c1ccc(S(C)(=O)=O)cc1)N(C)C(=O)c1ccccc1I (centres undefined) | 6.85
49 | CCc1ccc(S(=O)(=O)N2CC[C@@](O)(CCOC)[C@H](C)C2)cc1 | 26.74
50 | c1coc(CN2CCn3c(COCC4CC4)nnc3C2)c1 | -0.24
51 | CC(C)=CCN1C[C@@H]2CC[C@H]1CN(C(=O)c1ccc3c(c1)OCO3)C2 | 34.98
52 | CC(CNC(=O)CCCc1ccccn1)c1ccsc1 (centres undefined) | 18.85

Row | Compound | INHIBITION [%]
53 | CCc1noc(CNC2CCCN(Cc3noc(C4CC4)n3)C2)n1 (centres undefined) | 30.29
54 | CN1C[C@@H](F)[C@@H](OCc2nc3ccc(C#N)cc3[nH]2)C1 | 52.91
55 | COC(=O)C1CCN(C(=O)Cn2nc(C)nc2-c2ccccc2)CC1 | 50.32
56 | Cc1cc2c(cc1NC(N)=O)OCO2 | 23.3
57 | O=C(Nc1c(N2CCCC2)cccc1N1CCCC1)c1cnsn1 | 52.38
58 | CCOc1ccc(Cl)c(C(=O)NCc2ccc(C(=O)NC)cc2)n1 | 23.92
59 | O=C(CNC(=O)c1ccccc1I)NCc1ccccc1F | -20.75
60 | Cc1ccc(C2COCCN2C(=O)c2ccc(N(C)C)cc2)o1 (centres undefined) | 30.73
61 | CC(C)C(C)(C#N)NC(=O)Cn1cc(-c2ccccc2)cn1 (centres undefined) | -4.26
62 | O=S(=O)(NCC1OCCc2cn(CC3CCOCC3)nc21)C1CC1 (centres undefined) | 24.43
63 | CCOc1cc(CN(C)CCC(=O)OC)ccc1OC(F)F | 14.96
64 | CCN(C(=O)CNc1cc(C)c(F)cc1C(N)=O)C1CC1 | -31.4
65 | Cc1cc(=O)[nH]c(-n2nc(C)c(CCC(=O)Nc3nc(C)cs3)c2C)n1 | -7.56
66 | CCC1=N[C@@]2(CC[C@@H]3CN(Cc4ccc(Cl)cc4)C[C@@H]32)C(=O)N1C | 17.51
67 | COc1cccc(C(=O)C2CCCN(c3cc(C#N)ccn3)C2)c1 (centres undefined) | -45.86
68 | COc1ccccc1CCN1CCCC(CN(C)Cc2cc(C)n[nH]2)C1 (centres undefined) | -24.74
69 | COc1cccc(CC2(CO)CCCN(c3nccs3)C2)c1 (centres undefined) | 14.21
70 | COc1cc(CCC(=O)N2CCC(c3cnccn3)CC2)on1 | -56.97
71 | CCc1noc(C)c1C(=O)N1CCCN(Cc2csc(C)n2)CC1 | 16.84
72 | CN1CCCC(CCC(=O)NCCCn2ncc3ccccc32)C1 (centres undefined) | 46.95
73 | CC(=O)N1[C@H](CN(C)C)C[C@@H]2CN(C(=O)Cc3cccs3)CC[C@@H]21 | 6.24
74 | CN1CCN(S(=O)(=O)C2CC2)Cc2cccnc21 | -5.9
75 | O=c1ccc2c(n1CC1CC1)CCC(NCc1cccs1)C2 (centres undefined) | -26.76
76 | COc1ccccc1Nc1nc2c(s1)C(=O)CN(C(=O)CC(C)C)C2 | 2.6
77 | CN(Cc1nc(Cc2ccccc2F)no1)CC1Cc2ccccc2O1 (centres undefined) | 60.9
78 | N#Cc1cc2n(n1)CCN(C(=O)CCc1c[nH]c3ccccc13)C2 | 76.29

Row | Compound | INHIBITION [%]
79 | Cn1c(-c2ccccc2Cl)nc2cc(C(=O)NCCOCCO)cnc21 | 2.7
80 | O=C(Nc1cnc2n1CCCC2)c1cccc(-n2cnnc2)c1 | 50.91
81 | Cc1ncc(S(C)(=O)=O)c(N2CCCCCC2)n1 | 2.97
82 | Cn1cc(N2CC3(COCCN(Cc4nccs4)C3)OCC2=O)cn1 (centres undefined) | 6.8
83 | O=C(CCc1ccccc1Br)NCC(=O)NCc1ccccc1 | -13.34
84 | O=C(Cn1cccn1)Nc1ccc(N2CCOCC2)cc1 | 45.12
85 | N#Cc1cccc(C(=O)N2CC(c3nc(-c4cccnc4)no3)C2)c1 | 25.53
86 | CC(=O)N1C[C@H]2CC[C@@H](C1)N(S(=O)(=O)c1ccc(F)cc1Cl)C2 | -11.81
87 | CCOCC(=O)N1CCC2(CC1)COC(COCc1ccccn1)C2 (centres undefined) | 18.05
88 | COc1c(CNCc2ccc(C(=O)N(C)C)cc2)c(C)nn1C | -11.71
89 | Cc1cc(-c2cnc(C(C)C)nc2CN(C)C(=O)c2ccccn2)on1 | 56.57
90 | CC(Cc1ccccc1F)C(=O)Nc1ccc(OCCC(N)=O)cc1 (centres undefined) | -11.88
91 | COc1cccc(C(=O)N(C)C(C)c2c(C)n[nH]c2C)c1OC (centres undefined) | 50.63
92 | c1coc(CN2CCn3c(CN4CCOCC4)nnc3C2)c1 | 8.99
93 | CC(C)Nc1nnc(SCc2nnc(C(C)(C)C)o2)s1 | 13.91
94 | CCNC(=O)C(C)NC(=O)Nc1ccccc1SCC (centres undefined) | 60.13
95 | Cc1nc(C)n(CC2CCCCN2CC(=O)NC2CCOCC2)n1 (centres undefined) | 60.31
96 | O=C(c1cccc(CNS(=O)(=O)c2ccc(F)cc2)c1)N1CCCC1 | 51.94
97 | CCN1CCN(C(=O)C(C)n2cc(Br)cn2)CC1 (centres undefined) | 1.77
98 | CNc1ccccc1C(=O)N(C)CCc1ccccc1 | -88.87
99 | NCCn1cc(C(=O)NCc2ccccc2Cn2cccn2)nn1 | 62.3
100 | O=C(Cc1ccsc1)N1CCC2(CCCN(CC3CCOCC3)C2)C1 (centres undefined) | 32.04
101 | Cc1ccc(CC(=O)Nc2cc(C(C)C)n[nH]2)cn1 | 29.54
102 | CN(C(=O)c1ccncc1)c1nnc(C2CCOC2)s1 (centres undefined) | 24.58
103 | CCn1nc(C)c2c1cnn2CCNS(=O)(=O)c1cccs1 | 61.77
104 | CC(=O)N(Cc1ncc(C)o1)C1CCN(CCc2ccncc2)C1 (centres undefined) | -23.45
